# Shown are actives, neighbours in structure and some others; about 2.4% of the full set was active somewhere.
# Epigenetic derep = Quantitative High-Throughput Screen for Regulators of Epigenetic Control. murine LDR cells, GFP reporter derepression, 30 h. 280,000 tested, 0.2% active. AID 1865, 2009. Potency, µM (series often up to 53.9 µM), for the others: top-dose GFP activation, usual class: activators; note: % of control where 0% means no effect; nearly all actives have a fitted effect of over 60% in size
#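 Murine LDR cells carrying a silenced, genomically integrated CMV-driven GFP reporter were exposed to compound for 30 hours at 37 C. After PBS washes, GFP-positive cells (20–120 um objects) were counted by laser-scanning microplate cytometry.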
# Nrf2 inh = Nrf2 qHTS screen for inhibitors; A549 ARE-Fluc reporter, luciferase luminescence, 18-24 h; Potency, µM (titrated, usually from 46 µM), for the others: at the highest dose activity change, negative = inhibition, most hits filed as inhibitors; 360,000 tested, 2.1% active; note: % is set by controls: 0 for no effect and ±100 for the full control effect; nearly all actives have a fitted effect of over 60% in size
#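 Nrf2 function is reported as luminescence of an ARE-controlled luciferase in A549 cells. Compounds were tested at several concentrations, and a CellTiter-Fluor read on the same wells flagged cytotoxicity.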
# A549 viability = Nrf2 qHTS screen for inhibitors: counterscreen for cytotoxicity | A549 ARE-Fluc cells, CellTiter-Fluor viability, 18-24 h | 390,000 tested, 0.16% active | Potency, µM (highest dose often 46 µM), for inactives: at the top dose activity change, negative = cytotoxicity, usual class: inhibitors; note: % is set by controls: 0 for no effect and ±100 for the full control effect
#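 A549 ARE-Fluc cells in 5% FBS OPTI-MEM, 5000 cells/well, rested 2 h then exposed to compounds in concentration-response for 18-24 h at 37 °C. Viability by CellTiter-Fluor fluorescence (Ex 405/Em 525) after 30 min; luciferase luminescence (BugLite, 15 min, RT) read afterwards.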
# PINK1 modulator = A Quantitative High throughput Screen to Identify Chemical Modulators of PINK1 Expression; PINK1 immunofluorescence, high-content cytometry, 24 h; AID 624263, 2012; 410,000 tested, 0.2% active; Potency, µM (series often up to 76.6 µM), inactives show at the highest dose activation (PINK1 increase), actives largely listed as activators; active = well fitted activation curve with a large enough effect; inconclusive = small, poorly fitted or top-dose-only effect; cell line not stated here; note: % of control where 0% means no effect; nearly all actives have a fitted effect of over 65% in size
#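 Decision-based qHTS: stable cells, 24 h exposure to five compound concentrations, CCCP as control. Fixed cells stained for PINK1 plus nuclear, mitochondrial and cell markers, cytometer read.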
# Nrf2 ARE act = qHTS of Nrf2 Activators. 410,000 tested, 0.31% active. AREc32 ARE-luciferase reporter (MCF7-derived line), luminescence, 24 h. Potency, µM (top dose mostly 46.1 µM), for the others: at the top dose activation, hits mostly activators; note: % of control where 0% means no effect; nearly all actives have a fitted effect of over 65% in size
#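 AREc32_Fluc, 1000 cells/well, OPTI-MEM + 5% FBS, o/n 37 deg C 5% CO2; 23 nL cpd by pin tool, 24 hr; Steady-Glo 30 min RT, luminescence.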
# An asterisk follows results filed as active; u = inconclusive; x = no result given; [ ] = another dose, or the depositor's remark. Unless noted, calls come from the whole dose curve; as a rule, active = well fitted curve in the direction sought with a large enough effect; inconclusive = small, poorly fitted or top-dose-only effect, or another doubt; inactive = no such curve, though single readings can be large; an effect the other way counts as inactive or inconclusive. Potency is the fitted concentration of half-maximal effect.
SMILES,Epigenetic derep,Nrf2 inh,A549 viability,PINK1 modulator,Nrf2 ARE act
CCN(C(=O)COC(=O)c1cccnc1Nc1cccc(C(F)(F)F)c1)C1CCS(=O)(=O)C1 (stereo unspecified),4%,5%,2%,7%,11µM*
CCN(CC)C(=O)c1nn(-c2ccc(OC)cc2)c(=O)c2c(N)scc12,x,-7%,-5%,x,x
CCCN(c1ccccc1CC)S(=O)(=O)c1ccc2c(c1)CC(C)N2C(=O)C1CC1 (stereo unspecified),-2%,21µM*,-6%,8%,5%
CC1(C)CC2CC(C)(CN2S(=O)(=O)c2ccc(C(=O)Nc3cc(S(=O)(=O)N4CCOCC4)ccc3Cl)cc2)C1 (stereo unspecified),0%,u,-4%,6%,-1%
CC(C)c1ccc(C2C3=C(CC(C)(C)CC3=O)NC3=C2C(=O)c2ccccc23)cc1 (stereo unspecified),0%,23µM*,16µM*,1%[38.3 µM],0%
COc1ccc(S(=O)(=O)NCc2ccncc2)cc1NC(=O)c1ccccc1,x,6.5µM*,-7%,0%,3%
COc1cc2nc(CN3CCN(S(=O)(=O)c4ccc(Cl)cc4)CC3)[nH]c(=O)c2cc1OC,1%,23µM*,-9%,1%,1%
COc1ccccc1NC(=O)C(=O)N1N=C(C(C)C)CC1(O)C(F)(F)F (stereo unspecified),0%,23µM*,-21%,x,-1%
COc1ccc(NC(=O)C2CC(=O)N/C(=N/N=C/c3ccco3)S2)cc1 (stereo unspecified),-1%,u,10%,2%,2.5µM*
Cc1nn(CC(=O)NCc2ccc(N(C)C)cc2)c(=O)c2c(C)n(-c3ccc(Cl)cc3)nc12,2%,x,-7%,0%,0%
Cc1ccc(C(=O)Nc2ccc(CC(=O)O)cc2)o1,-5%,u,-19%,1%,-1%
CCc1nc2cc(C(=O)N3CCC[C@H]3CO)cc(NC(=O)c3ccccc3OC)c2n1C,x,x,x,-1%,x
O=C1COCCN1,x,13%,0%,x,x
Cc1ccc(C(CC(=O)NCc2ccco2)c2ccc(OC(C)C)cc2)cc1 (stereo unspecified),-4%,7.3µM*,u,-5%[38.3 µM],8%
COc1cc(OC)c(NC(=O)Nc2ccc3c(c2)N(C)C(=O)c2ccccc2S3)cc1Cl,-2%,21µM*,-18%,0%,-1%
Cc1ccc(S(=O)(=O)Nc2cccc3c2O[C@H](CN(C)C(=O)Nc2ccc(C(F)(F)F)cc2)[C@@H](C)CN([C@H](C)CO)C3=O)cc1,x,18µM*,-18%,3%,4%
O=C1C2=C(Nc3ccccc3SC2c2ccc(Cl)c(Cl)c2)c2ccccc21 (stereo unspecified),-1%,u,u,u,1%
C/C(=N\NC(=O)CSCc1ccc(Cl)cc1)c1ccc2c(c1)OCCO2,0%,16µM*,-7%,-2%,0%
COc1ccc(CC(=O)Nc2cccc(-c3nnc(-c4ccco4)o3)c2)cc1,0%,6.5µM*,u,11%,-1%
CN(C)c1nc2cc3c(cc2cc1CN(CC1CCCO1)C(=O)c1cccc(F)c1)OCO3 (stereo unspecified),x,x,x,2%,x
Oc1[nH]c(N=C2N=c3ccccc3=N2)c2ccccc12,13µM*,u,u,-1%,5.6µM*
Cc1cc(C)c2nc(NC(=O)c3ccc([N+](=O)[O-])o3)sc2c1,x,5%,-14%,-1%,u
Cc1ccc(NC(=O)c2sc3nc4c(c(-c5ccco5)c3c2N)CCC4)cc1,1%,18µM*,-12%,10%,0%
CCOc1cc(CNc2ccc(N3CCCCC3)cc2)cc(Br)c1OCC(=O)NC(C)(C)C,-1%,16µM*,u,14µM*,-1%
O=C1C(Nc2ccc(O)cc2)=C/C(=N/S(=O)(=O)c2cccs2)c2ccccc21,-3%,u,u,-2%,-3%
SMILES,Epigenetic derep,Nrf2 inh,A549 viability,PINK1 modulator,Nrf2 ARE act
Cc1ccc(S(=O)(=O)Cc2ccc(C(=O)OCc3ccccc3)cc2)cc1,3%,15%,-7%,5%,0%
CC1CCCN(c2nc3nonc3nc2Nc2ccccc2F)C1 (stereo unspecified),1%,u,-3%,2%,0%
CCN1/C(=C/c2ccc3cc(C)ccc3[n+]2CC)Sc2cc(C)ccc21,2.8µM*,4.6µM*,u,u,-3%
COc1cccc(C2c3c(ncn(-c4ccc(C#N)cc4)c3=N)Oc3ccc4ccccc4c32)c1 (stereo unspecified),x,-23%,-10%,x,x
Cc1cnc(SCC2CCCO2)nc1C1CCCN(C(=O)C2=NNC(=O)CC2)C1 (stereo unspecified),x,x,x,0%,x
Cc1nc2sccn2c1CN1Cc2ccccc2OC(c2ccccc2F)C1 (stereo unspecified),x,x,x,-1%,x
Cc1cccc(N2CCN(C(=O)COc3ccc4c(C)cc(=O)oc4c3C)CC2)c1C,x,16µM*,-8%,0%,0%
COc1ccc(NS(=O)(=O)c2ccc(-c3coc(C)n3)cc2)cc1,x,16µM*,2%,0%,2%
Cc1n[nH]c(=S)n1/N=C/c1ccccc1OCc1ccc(Cl)cc1Cl,6%,u,u,13µM*,10%
O=C(CCOc1ccccc1)NO,x,x,x,2%,x
Cc1ccc(Cl)cc1NC(=O)COC(=O)CC(C)(C)CC1=NS(=O)(=O)c2ccccc2N1,0%,x,-15%,2%,1%
COc1cc(OC)c(OC)cc1/C=N/Nc1nc2ccccc2[nH]1,-1%,1%,-4%,-1%,-1%
O=C(Cc1ccc2c(c1)OCO2)NN=Cc1ccc([N+](=O)[O-])o1,x,u,-18%,u,0%
Cn1c(=O)c2[nH]c(COc3ccc(C(C)(C)C)cc3)nc2n(C)c1=O,0%,12µM*,-19%,2%,-1%
O=C(CNc1ccccc1)N/N=C/c1ccc([N+](=O)[O-])o1,1%,18µM*,u,u,4%
CCN(CC)c1ccc(NC2=C(Cl)C(=O)c3ccccc3C2=O)cc1,-2%,u,21µM*,-6%,u
COc1cc(/C=N/Nc2snc(SC)c2C#N)cc(OC)c1OC,1%,4.6µM*,-26%,5%,3%
Oc1c(CN2CCc3ccccc3C2)cc(Cl)c2cccnc12,4µM*,-27%,-2%,2%,u
COc1ccc2[nH]c(=O)c(CNc3ccc(C)cc3C)cc2c1,-1%,2%,4%,-1%,9%
CCOC(=O)CC1C(=O)NCCN1c1nc2ccc(C)cn2c(=O)c1/C=C1\SC(=S)N(CC(C)C)C1=O (stereo unspecified),3.5µM*,u,u,24%,0%

# Screens as filed in PubChem BioAssay.
